Data as given in publication PMC13494018.
A number with no mark means an inactive call. How the calls were made is not given here.

Molecular target: CD276, Q5ZPR3
Sequence (Q5ZPR3 whole entry): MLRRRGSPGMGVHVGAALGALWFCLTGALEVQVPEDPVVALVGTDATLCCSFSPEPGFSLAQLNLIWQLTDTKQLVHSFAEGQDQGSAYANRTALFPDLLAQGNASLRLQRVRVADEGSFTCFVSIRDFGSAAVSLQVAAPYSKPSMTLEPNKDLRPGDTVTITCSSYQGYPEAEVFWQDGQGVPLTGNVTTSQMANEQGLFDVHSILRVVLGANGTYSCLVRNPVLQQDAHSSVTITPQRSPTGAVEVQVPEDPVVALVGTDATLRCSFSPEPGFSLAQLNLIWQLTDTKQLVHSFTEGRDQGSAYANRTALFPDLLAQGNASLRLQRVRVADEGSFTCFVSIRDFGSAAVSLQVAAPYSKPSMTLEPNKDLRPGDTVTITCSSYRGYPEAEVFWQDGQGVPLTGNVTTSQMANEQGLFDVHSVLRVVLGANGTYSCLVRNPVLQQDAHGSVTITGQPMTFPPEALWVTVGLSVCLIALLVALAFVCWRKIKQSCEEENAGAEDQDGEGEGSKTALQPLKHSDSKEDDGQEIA

Row | Binder | binding in a display sort
1 | design_621_7e0052dc-ae49-49a0-b99f-9f3ee649cc2f_290_dldesign_0_cycle1_af2pred (protein) AAAALERAARIALAAAKAMLRTAEATGNAAAAAVAADLAAYAAATARAAGPALAPLAAEAEAVEARARALAA | not found
2 | design_621_7e0052dc-ae49-49a0-b99f-9f3ee649cc2f_162_dldesign_0_cycle1_af2pred (protein) MGELFAALIEAMRLASEAARLAKAGEKEEAKEKLEKALKLVGEVAKATGTTAIYDETAKKAEASSLEEAARAVMSGAAKIISEAAKKA | not found
3 | design_620_fbd04095-bef7-46a9-992d-f2cb8915922f_1420_dldesign_0_cycle1_af2pred (protein) KQKYVNAIKANAKNLELIAEGAAQVDPALAKEAKAAAEKAKAKAEEAKKSTAEEAAALRKEVQAALAALSRALIAAAA | not found
4 | design_620_fbd04095-bef7-46a9-992d-f2cb8915922f_1411_dldesign_0_cycle1_af2pred (protein) DELTKLAQEAADAAVRAMEAGRYLPLEEANALINEVIKLYQKASEAAVAGKLEEAKKYAKEAKAKAKEIEELAEKRRA | not found
5 | design_620_fbd04095-bef7-46a9-992d-f2cb8915922f_2241_dldesign_0_cycle1_af2pred (protein) AEKVRELADQMVAIAREAAEKGLSPAEIGAANGQVVDLLEEAYRLAKESGASQEVLDYLNAKNAEANRLLLAAQRA | not found
6 | design_620_fbd04095-bef7-46a9-992d-f2cb8915922f_2282_dldesign_0_cycle1_af2pred (protein) AAAEGQALVKQATAYAEEALRLAREGGDPEEVAAKLNLAATYAIKAMNLPATQAQGAKVMDYLGEVAREVAAIRAARAAA | not found
7 | design_621_7e0052dc-ae49-49a0-b99f-9f3ee649cc2f_147_dldesign_0_cycle1_af2pred (protein) MEAAAEIALKTAKAMTKSAVAAAEAGNLEDARQIAETAKEILEATAKKVSPELAKKLKEAAKKATAEAEAAVKAAAARLAA | not found
8 | design_620_fbd04095-bef7-46a9-992d-f2cb8915922f_1150_dldesign_0_cycle1_af2pred (protein) MRERIEKVEKEAKEAYEATKKAAAAQGEAGKIIAAAADAALKRLEEAAKKAKEALEEGDLESAEKYLKEAEAQLETIKVLKESAE | not found
9 | design_621_7e0052dc-ae49-49a0-b99f-9f3ee649cc2f_375_dldesign_0_cycle1_af2pred (protein) SQAAQIALNAAKSLAENIKKYAEVMSEEEAKGAIELLYDLAKYAKKEDPELGKKAEKIAEEAKKYVEKVFKEKKEEEEK | not found
10 | design_620_fbd04095-bef7-46a9-992d-f2cb8915922f_1739_dldesign_0_cycle1_af2pred (protein) AEAAELLAQLQAATAAAQAAAAAGDAAAANAHLAQAVELASQIHRVGDAAQRAQANQLLAQASRAAIAANAAAAA | not found
11 | design_621_7e0052dc-ae49-49a0-b99f-9f3ee649cc2f_121_dldesign_0_cycle1_af2pred (protein) EEAERKARTAELLKEAIHLGFRGIAVGPEYIKEGAKKLEEAAKLLPEKKPLLEKMAELAKKAAESTPTEALQLTLEMIEIAKEVVE | not found
12 | design_620_fbd04095-bef7-46a9-992d-f2cb8915922f_2412_dldesign_0_cycle1_af2pred (protein) ADGSRLTEAFRVAAEARRVGEEAGKLLGEEALEEAERAAAELRRLLAAAMRAMAAGTGADEAVNAALDAARAALAEFEERLKEAR | not found
13 | design_620_fbd04095-bef7-46a9-992d-f2cb8915922f_1968_dldesign_0_cycle1_af2pred (protein) DAAVQAAVAAGQAAAERARETGERAREAGDEETAARLEALAQSVDILADGAAATKDAHAAATLQTLVRQAEREVEEAERRLEA | not found
14 | design_620_fbd04095-bef7-46a9-992d-f2cb8915922f_2025_dldesign_0_cycle1_af2pred (protein) GLAEVLRASGLALEAYELAEKLAKENPEEGRKAFQEAARLSLRAAARALAIARAFPEIAEFALRLAQRLVELAAEAAEKARELEA | not found
15 | design_620_fbd04095-bef7-46a9-992d-f2cb8915922f_2436_dldesign_0_cycle1_af2pred (protein) EAAKEAEKAYKEAKEAAAAALAAADAAADKVPATAVDVLKRTVTANLKQAEKALKAGDAKAVKAQKKQLELLKEGAAAAA | not found
16 | design_621_7e0052dc-ae49-49a0-b99f-9f3ee649cc2f_282_dldesign_0_cycle1_af2pred (protein) ARAKIVEAAKKAAKEAEAATTRGEVLVALAKAAAVFNRVGDAAGAARVSAAIVQATQLDAAEAKKLAVEVLTAIAEEAA | not found
17 | design_620_fbd04095-bef7-46a9-992d-f2cb8915922f_2199_dldesign_0_cycle1_af2pred (protein) AEAAAQAARASVAAARAAVKDARRIAENAKTPEQLESAKKVLEVARALAEDAERNAKAAGDEELVKLAEEARKEAEEAEKKVREKAEE | not found
18 | design_620_fbd04095-bef7-46a9-992d-f2cb8915922f_1144_dldesign_0_cycle1_af2pred (protein) DPARQATINALIKAAAEAAKLGDTALSQAAVEAAVALASAKTQEELDAAQKEADAVLAAAAKRKAAAAAA | not found
19 | design_621_7e0052dc-ae49-49a0-b99f-9f3ee649cc2f_407_dldesign_0_cycle1_af2pred (protein) SEAQRLYDAAKTWADIANAAIQQAAADPSTAAVAVAAAKAAVASAKRLAEKAEKLAAKKPEYAPLAKDAKAAVAAAAAAAKAAAA | not found

Row | Binder | binding in a display sort
20 | design_620_fbd04095-bef7-46a9-992d-f2cb8915922f_1337_dldesign_0_cycle1_af2pred (protein) ADAATQAAIDANAAQAERALAAARADPAALPYAQAAIRNLELIAAGASPETQARGLARAEALRAALAAARAAA | not found
21 | design_620_fbd04095-bef7-46a9-992d-f2cb8915922f_2277_dldesign_0_cycle1_af2pred (protein) GAAAERAALRDAALAEVDALLAAGAAAAAAAASPVAALLDAHRAAAEVIARLRERDPAAGEEVAAEAQARFSALLRQASASVVA | not found
22 | design_620_fbd04095-bef7-46a9-992d-f2cb8915922f_846_dldesign_0_cycle1_af2pred (protein) AADALAGAKAALNTIKAAETNAKKLDAAGAEAQYKLAKVALESAKVHAAKLGEEGKKIAEEAKKALAATKAVAEAKKAA | not found
23 | design_620_fbd04095-bef7-46a9-992d-f2cb8915922f_687_dldesign_0_cycle1_af2pred (protein) ATAAEAAALRDAGVAAANSAAAAAKAGNTTAAGELLTEAVKLAAQLAALGDEAGAAEVRAAIAASSKTIIAAQAA | not found
24 | design_620_fbd04095-bef7-46a9-992d-f2cb8915922f_790_dldesign_0_cycle1_af2pred (protein) AKAKELAKKAEKALKAAKEAAKLKPEEAAAKANKELGKVLEAQKKAVEAGAPQEALDKINAVATEIAKIALEAAKAA | not found
25 | design_620_fbd04095-bef7-46a9-992d-f2cb8915922f_1927_dldesign_0_cycle1_af2pred (protein) AAAQAALEKMKALAEQALAEIKALSQKDQASIDQGIAVLSRTVTELMTAANQYPEVAAQYAQLAVDLLEQSSKYIRAGRARVAAKEAA | not found
26 | design_620_fbd04095-bef7-46a9-992d-f2cb8915922f_1232_dldesign_0_cycle1_af2pred (protein) SERHQQLVDFMVAAGQVALTNLAGALRTAEIVARTDPAAAVEGAKKIRELAAKTTPEDAAKMNAVADHALAAAA | not found
27 | design_621_7e0052dc-ae49-49a0-b99f-9f3ee649cc2f_216_dldesign_0_cycle1_af2pred (protein) RMAEVAERIRRTAEEVREGDAETAVRLAAEVLELARREGNEASAHLAANALRAARAGDVERAVVYLEAAAEITALS | not found
28 | design_620_fbd04095-bef7-46a9-992d-f2cb8915922f_839_dldesign_0_cycle1_af2pred (protein) MSWSEKAAEAAIKRLKELAKKAVSEGGKYAELAAAAARNAALLSYAAGPEMAKKAIKVFKEAAKLYPELAPAMEQAIALIESLL | not found
29 | design_620_fbd04095-bef7-46a9-992d-f2cb8915922f_1915_dldesign_0_cycle1_af2pred (protein) NEDLKKAAELAKKAAQLAPQPEAAEVAAKAAEAAEKAVGPELGNYALALATLPPAARALGMSNLATSLEKLV | not found
30 | design_620_fbd04095-bef7-46a9-992d-f2cb8915922f_946_dldesign_0_cycle1_af2pred (protein) AAALEAARRVAYGQMVLGKMKADEGLKKAESGEDLEGGIKMAEEGLKLAKEYAEYDPVKGGAAAKEIGAKLKKMKELAKKAK | not found
31 | design_620_fbd04095-bef7-46a9-992d-f2cb8915922f_1950_dldesign_0_cycle1_af2pred (protein) GVAETLKRNLEAAERILKEGEELFETDPAAGAAKFKSAELLATGVVATAEADPSVPEEILKRAKELAKRAKEALEEAEKKVEELKA | not found
32 | design_620_fbd04095-bef7-46a9-992d-f2cb8915922f_1750_dldesign_0_cycle1_af2pred (protein) DPAKELARRVVEANLKQLKKLLEEAGKASTEEGKKLAKEAIEKVEKLKKEALASSAAEATALTVKAIEEASKALREIKKLK | not found
33 | design_620_fbd04095-bef7-46a9-992d-f2cb8915922f_2334_dldesign_0_cycle1_af2pred (protein) LTEEEQKELIIDTIKGLAESAKQFAKASGDPELAKQAEKVAELAKKAIEVTKKGTLEDGVKALSEVSKATMEVAKAA | not found
34 | design_620_fbd04095-bef7-46a9-992d-f2cb8915922f_936_dldesign_0_cycle1_af2pred (protein) LTPLEKAEAAKAKADKLYEAAQKATKAEAASLYGEAAVEYAKAAAYYLRAGDAAAAAAAQANLKTAVAKSQALVAA | not found
35 | design_620_fbd04095-bef7-46a9-992d-f2cb8915922f_1723_dldesign_0_cycle1_af2pred (protein) SAAAQQAAWQTYVDAAAEMSKLRREALASGDPEVKEKAIEEIKALADKAAANPAAAAAAKLAGENMTAALTES | not found
36 | design_620_fbd04095-bef7-46a9-992d-f2cb8915922f_814_dldesign_0_cycle1_af2pred (protein) SALSIAQLAASTQAVMKRAAKEVKGELAKKIKEAAKLAATGEKAKEAAALLKEAAKEAPEELKPLVASAAKHAELLVAAS | not found
37 | design_620_fbd04095-bef7-46a9-992d-f2cb8915922f_1742_dldesign_0_cycle1_af2pred (protein) AAAVATAAAQAFLAQAEKNLAAAKAALKAGDYEAAIKHAQAAIGSAQSAKLAAQSAGDAALAAQADKVIAEAKKVLAEAEKALKEA | not found
38 | design_620_fbd04095-bef7-46a9-992d-f2cb8915922f_868_dldesign_0_cycle1_af2pred (protein) MEEERREELRRKAEEYIAQAEALAAQTSPSAQLLVSNLARQARRLAEAGDYEGALEVARAALEGAQAMAAQQ | not found
